Values joined by “and” are separate entries in the source; they are usually repeats but may differ in a detail not shown here. Equal entries are not always repeated. In all, about 1,100 compounds went through this assay and about 390 (35%) were called active. Another 30% or so got no clear call; they are omitted. The call rests on the fitted dose curve; in most records, active means well fitted inhibition curve with a large enough effect; inconclusive means small, poorly fitted or top-dose-only effect; inactive means flat fitted curve, though single readings scatter. Some of the results follow. Entries that show only a call come without a potency.
Each compound was assayed against Luciferin 4-monooxygenase (Photinus pyralis) (UniProt P08659) (assay: qHTS of Nrf2 Activators: Hit Validation in Secondary FLuc Assay). Settings: firefly luciferase inhibition counter-screen, luminescence; series mostly up to 57.5 µM.
Description: Many diseases have some form of oxidative stress injury and ties to inflammation, causing a host of problems for the patient. The antioxidant response element (ARE) plays an important role in alleviating the harmful effects of oxidative stress. The antioxidant response element (ARE) is a transcriptional regulatory element involved in the activation of genes coding for a number of antioxidant proteins and detoxifying enzymes. These enzymes work in concert to protect tissues from oxidative insults and chemical toxicities in human hepatocytes and immune cells. The protective effects of ARE activation are primarily triggered through Nrf2 (NF-E2-related factor) binding to and activating AREs. It is known that Nrf2 controls the production of over 250 antioxidant and detoxification proteins (Hu et al., 2006), thereby protecting tissues by increasing cellular antioxidant content and suppressing inflammatory signaling pathways. The transcription factor Nrf2 is a central link between oxidative chemicals, such as phenolic antioxidants and electrophilic compounds, and the activation of ARE. Nrf2 levels are constitutively low as a consequence of its interaction with Keap1, which targets its degradation (Zipper and Mulcahy, 2002). Electrophiles react with key cysteine residues in Keap1, releasing Nrf2 and allowing its translocation to the nucleus. Once within the nucleus, Nrf2 complexes with coactivators such as p300, and binds to the AREs to induce gene transcription of cytoprotective enzymes, resulting in the prevention of toxicity. Activation of Nrf2 protects tissues by increasing cellular antioxidant content and suppressing inflammatory signaling pathways. Identifying novel and potent Nrf2 activators by using the AREc32 cell line to detect ARE activation by small molecules will lead to the identification and development of probes to study protective pathways in multiple tissues. These specific probes are essential to study the ARE pathway, and eventually to determine whether this pathway does activate genes that could protect against a host of diseases, including cardiovascular diseases, obesity, diabetes, Alzheimer's, and Parkinson's disease.
This project's aim is to identify novel and potent Nrf2 activators by using the AREc32 cell line to detect ARE activation by small molecules, which will lead to the identification and development of probes to study the ARE pathway. In this counter assay, we aim to identify false positive as identified from this primary assay using an FLuc assay with an inhibiting read-out.
NIH Chemical Genomics Center [NCGC]
NIH Molecular Libraries Probe Centers Network [MLPCN]
Assay Submitter (PI): Curtis Klaassen, University of Kansas Medical Center
Assess whether an activator in the primary assay potentially causes such activation by inhibitor-induced stabilization of the firefly luciferase reporter enzyme by determining whether it inhibits firefly luciferase in the presence of Km concentrations of its substrates (ATP and D-luciferin).
Further: nearly all actives have a fitted effect of over 65% in size.
Potency means the concentration at half of the fitted maximal effect.

| SMILES | Potency |
| --- | --- |
| Cc1cc(C)c(C#N)c(OCC(=O)c2ccc(Br)cc2)n1 | inactive |
| O=C(CNC(=S)NC(=O)c1ccccc1Br)c1ccccc1 | inactive |
| Nc1c(C(=O)c2ccc(Br)s2)oc2ccccc12 | 2.69 µM (active) |
| COC(=O)c1ccccc1NC(=O)COCc1cc(-c2cccs2)on1 | inactive |
| N#Cc1nc(-c2ccco2)oc1N1CCCC1 | inactive |
| O=C(COCc1cc(-c2ccc(F)cc2)on1)Nc1cc(Cl)ccc1O | inactive |
| CSc1nnc(-c2ccco2)c(-c2ccco2)n1 | 4.78 µM (active) |
| COc1cc(OC)cc(-c2nc3ccccc3s2)c1 | 3.79 µM (active) |
| COc1cccc(C(=O)Nc2cc(Cl)c(O)c(Cl)c2)c1 | 12 µM (active) |
| COc1ccc(NC(=O)CSc2ccc(-c3ccco3)nn2)cc1OC | 15.1 µM (active) |
| Clc1ccc(Br)cc1-c1nc(-c2ccncc2)no1 | 8.49 µM (active) |
| N#C/C(=C(/O)c1ccco1)c1nc2ccccc2s1 | 2.39 µM (active) and 2.69 µM (active) |
| O=C(O)c1ccc(-n2ncc(Cl)c(Cl)c2=O)cc1 | inactive |
| COc1cccc(C2=CC(c3cccs3)n3nnnc3N2)c1 (stereo not drawn) | inactive |
| CCOC(=O)N1CCc2c(sc3c2C(=O)NC(c2ccccc2)N3)C1 (stereo not drawn) | 6.75 µM (active) |
| CC(C)c1ccc(NC(=O)c2sccc2-n2cccc2)cc1 | 10.7 µM (active) |
| O=C(N/N=C\c1ccco1)Nc1cccc(Cl)c1 | 8.49 µM (active) |

| SMILES | Potency |
| --- | --- |
| Cn1c(/N=C(\N)c2ccccc2)nc2ccccc21 | 1.35 µM (active) |
| O=C(CCCCCCC(=O)Nc1ccccc1)NO | inactive |
| O=C1N/C(=N\N=C\c2ccco2)SC1Cc1ccccc1[N+](=O)[O-] (stereo not drawn) | inactive |
| O=[N+]([O-])c1ccc(Cl)cc1C=NNc1ccccn1 | inactive |
| Nn1c(-c2ccccc2)nc2cc(Cl)ccc2c1=O | inactive |
| N#Cc1nc(-c2ccc(F)cc2)oc1NCc1ccco1 | inactive |
| COc1ccccc1C(=O)COC(=O)c1cccs1 | 2.69 µM (active) |
| COC(=O)c1cc2c(s1)-c1cc(F)ccc1OC2 | inactive |
| O=C(CCS(=O)(=O)c1ccccc1)Nc1nc(-c2ccccn2)cs1 | inactive |
| Cc1ccc(C)c(NC(=S)c2nc3ccccc3s2)c1 | 10.7 µM (active) |
| O=C(Nc1cccnc1)C1(F)C(F)(F)C(F)(F)C(F)(F)C(F)(F)C1(F)F | inactive |
| O=C(Nc1ccc2ccccc2c1)c1ccc(Br)o1 | 1.2 µM (active) |
| c1ccc(-c2noc(-c3cccnc3)n2)cc1 | 3.01 µM (active) |
| CC1=NC(=O)C(N=Nc2cccc(O)c2)N1c1ccccc1 (stereo not drawn) | 3.79 µM (active) |
| O=C(Nc1ccc(N2CCN(C(=O)c3ccc(Cl)cc3)CC2)cc1)c1ccc([N+](=O)[O-])o1 | inactive |
| Cc1cccc(NC(=O)C2CC(=O)N/C(=N/N=C/c3ccco3)S2)c1 (stereo not drawn) | inactive |

— PubChem BioAssay AID651597 (National Center for Advancing Translational Sciences (NCATS), 2012)
